Experimental data as given in PubChem BioAssay (EPA / NIEHS).
Records with an inconclusive call do not appear. Active and inactive are the calls of the source. The calls were made as follows: active = hit-call score of the fitted dose curve at least 0.9, where 1 is the maximum; inconclusive = response in the unintended direction; inactive = score below 0.9.

Key:
[1] = ATG_M_19_XSP1: Attagene TRANS-FACTORIAL Multi-Species (XSP1) HepG2 Assay for M19 Transcription Factor (Internal Marker) (AID 2283798)
Description: (§1) ATG_XSP1_multi-species_TRANS is a cell-based, multiplexed assay created by modifying the existing Attagene TRANS-FACTORIAL system to include a panel of nuclear receptors from some or all the following species: human (Homo sapiens), mouse (Mus musculus), frog (Xenopus laevis), zebrafish (Danio rerio), chicken (Gallus gallus), and turtle (Chrysemys picta). The ECOTOX-FACTORIAL format uses HepG2, a human liver cell line, with measurements taken at 24 hours after chemical dosing in a 24-well plate. Xsp1 included 3 nM 6-alpha-fluorotestosterone to partially stimulate the androgen receptor.ATG_M_19_XSP1 is one of 29 assay components measured or calculated from the ATG_XSP1_multi-species_TRANS assay. It is designed to make measurements of mRNA induction, a form of inducible reporter, as detected with fluorescence intensity signals by Reverse transcription polymerase chain reaction (RT-PCR) and Capillary electrophoresis technology.This assay endpoint, ATG_M_19_XSP1, was analyzed in the positive analysis fitting direction relative to DMSO as the negative control and baseline of activity. Using a type of inducible reporter, measures of mRNA for gain-of-signal activity can be used to understand the background control at the transcription factor-level as they relate to the gene. Furthermore, this assay endpoint can be referred to as a secondary readout, because this assay has produced multiple assay endpoints where this one serves a background control function. To generalize the intended target to other relatable targets, this assay endpoint is annotated to the background measurement intended target family, where the subfamily is internal marker.
(§2) Human liver HepG2 cells are transiently transfected with multiple reporter transcription units (MRTUs) in 6-well plates using FuGene 6 reagent (Roche; 3 ml FuGene/1 mg DNA). The MRTU constructs are regulated by a cis-regulating element (promoter). […] A major difference between the CIS and TRANS system is that in CIS activities of endogenous TFs are measured, whereas the TRANS assay evaluates changes in activities of exogenous, chimeric NR-Gal4 proteins. […] At the end of 24 hour incubation, total RNA was isolated using TriZol reagent (Invitrogen). The isolated RNA is then reverse-transcribed using oligo(dT) primer and Mo-MLV reverse transcriptase (Invitrogen) with DNAse I (Ambion) treatment for 30 min. The one-tenth of the produced cDNA was amplified by PCR using Taq DNA polymerase (Invitrogen) and two reporter sequence-specific primers. The PCR products were fluorescently labeled by primer extension with 6-arboxyfluorescein (6-FAM) 5'-labeled reporter sequence-specific primer (2 min at 95 C, 20 s at 68 C and 10 min at 72 C) and these products were digested with 5U of HpaI (New England Biolabs) for 2h at 37 C. The fragments were purified using Qiaquick PCR columns (Qiagen), analyzed on an ABI 3130xL genetic analyzer (Applied Biosystems) with peak positions identified by using a set of X-rhodamine (ROX)-labeled MapMarker1000 molecular weight standards (BioVentures). The raw capillary electrophoresis data was processed using Attagraph software (Attagene).

[2] = ATG_M_32_XSP1: Attagene TRANS-FACTORIAL Multi-Species (XSP1) HepG2 Assay for M32 Transcription Factor (Internal Marker) (AID 2283799)
In short: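 Reporter transcripts from the M32 internal-control unit measured by RT-PCR, FAM labelling, HpaI digestion and capillary electrophoresis after 24 h compound exposure of transfected HepG2, 3 nM 6-alpha-fluorotestosterone included; DMSO baseline, positive-direction fit.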

[3] = target: frog Thyroid hormone Receptor alpha (TRa), thra-a (gene 397942) (UniProt P15204); test: ATG_frTRa_XSP1: Attagene TRANS-FACTORIAL Multi-Species (XSP1) HepG2 Assay for frog Thyroid hormone Receptor alpha (TRa) (AID 2283804)
Sequence of frog Thyroid hormone Receptor alpha (TRa), thra-a (gene 397942) (P15204 whole entry, looked up, the tested form may be a part): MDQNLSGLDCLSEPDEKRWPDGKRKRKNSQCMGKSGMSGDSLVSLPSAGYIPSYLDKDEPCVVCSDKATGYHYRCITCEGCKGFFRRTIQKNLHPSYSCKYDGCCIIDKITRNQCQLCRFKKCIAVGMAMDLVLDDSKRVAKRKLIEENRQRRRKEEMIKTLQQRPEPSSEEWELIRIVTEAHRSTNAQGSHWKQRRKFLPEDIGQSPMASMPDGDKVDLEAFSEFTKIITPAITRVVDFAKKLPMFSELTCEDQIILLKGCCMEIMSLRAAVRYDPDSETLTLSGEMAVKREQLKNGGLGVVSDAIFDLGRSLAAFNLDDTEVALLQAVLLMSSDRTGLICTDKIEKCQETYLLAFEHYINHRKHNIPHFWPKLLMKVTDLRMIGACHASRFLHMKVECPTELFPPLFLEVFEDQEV
In short: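 Reporter transcript induction, measured by RT-PCR with 6-FAM labelling and capillary electrophoresis, 24 hr after dosing transiently transfected HepG2 cells expressing a frog TRa-GAL4 fusion; medium contained 3 nM 6-alpha-fluorotestosterone; increase over DMSO scored.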

[4] = tested on: zebrafish Peroxisome Proliferator-activated Receptor gamma (PPARg), gene 557037; test: ATG_zfPPARg_XSP1: Attagene TRANS-FACTORIAL Multi-Species (XSP1) HepG2 Assay for zebrafish Peroxisome Proliferator-activated Receptor gamma (PPARg) (AID 2283801)
In short: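 Trans-activation readout of chimeric zebrafish PPARg–GAL4 in transiently transfected human HepG2 cells, 24 h chemical exposure (medium includes 3 nM 6-alpha-fluorotestosterone). Reporter transcripts measured by RT-PCR and capillary electrophoresis, fitted as gain over DMSO.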

[5] = target: mouse Peroxisome Proliferator-activated Receptor gamma (PPARg), Pparg (gene 19016) (UniProt P37238); test: ATG_mPPARg_XSP1: Attagene TRANS-FACTORIAL Multi-Species (XSP1) HepG2 Assay for mouse Peroxisome Proliferator-activated Receptor gamma (PPARg) (AID 2283802)
Sequence of mouse Peroxisome Proliferator-activated Receptor gamma (PPARg), Pparg (gene 19016) (P37238 whole entry, looked up, the tested form may be a part): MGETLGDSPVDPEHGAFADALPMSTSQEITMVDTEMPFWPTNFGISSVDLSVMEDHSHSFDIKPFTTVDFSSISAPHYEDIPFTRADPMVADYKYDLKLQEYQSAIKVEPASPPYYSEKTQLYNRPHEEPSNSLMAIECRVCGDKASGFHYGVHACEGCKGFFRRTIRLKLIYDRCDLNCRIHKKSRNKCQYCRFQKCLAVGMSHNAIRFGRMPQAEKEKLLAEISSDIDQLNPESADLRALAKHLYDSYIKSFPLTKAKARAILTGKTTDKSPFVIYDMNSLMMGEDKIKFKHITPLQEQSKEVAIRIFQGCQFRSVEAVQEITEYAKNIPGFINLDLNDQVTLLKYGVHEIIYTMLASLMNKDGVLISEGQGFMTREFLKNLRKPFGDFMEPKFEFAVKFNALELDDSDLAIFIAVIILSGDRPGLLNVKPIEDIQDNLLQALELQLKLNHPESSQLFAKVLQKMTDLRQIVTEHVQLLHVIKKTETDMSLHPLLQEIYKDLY
In short: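 Readout is reporter mRNA induction, measured by RT-PCR with 6-FAM labelling, HpaI digestion and capillary electrophoresis, 24 h post-dose relative to DMSO. Transient multi-reporter transfection of human HepG2 with mouse PPARg–GAL4 fusion; 3 nM 6-alpha-fluorotestosterone included.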

[6] = target: Nuclear receptor subfamily 1 group I member 2 (Mus musculus) (UniProt O54915); test: ATG_mPXR_XSP1: Attagene TRANS-FACTORIAL Multi-Species (XSP1) HepG2 Assay for mouse Pregnane X Receptor (PXR) (AID 2283803)
Sequence of Nuclear receptor subfamily 1 group I member 2 (Mus musculus) (O54915 whole entry, looked up): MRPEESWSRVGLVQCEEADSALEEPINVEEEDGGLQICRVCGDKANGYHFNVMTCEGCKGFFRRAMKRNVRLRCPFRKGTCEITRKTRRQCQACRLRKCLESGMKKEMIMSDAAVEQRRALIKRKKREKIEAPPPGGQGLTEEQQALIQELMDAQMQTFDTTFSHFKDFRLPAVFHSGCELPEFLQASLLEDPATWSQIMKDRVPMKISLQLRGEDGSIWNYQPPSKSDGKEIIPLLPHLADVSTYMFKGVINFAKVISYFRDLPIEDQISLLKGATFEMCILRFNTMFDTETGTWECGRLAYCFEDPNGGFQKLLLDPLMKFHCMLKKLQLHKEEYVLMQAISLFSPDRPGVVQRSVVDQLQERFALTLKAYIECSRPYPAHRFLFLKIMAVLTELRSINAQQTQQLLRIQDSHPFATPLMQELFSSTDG
Description: (§3) ATG_XSP1_multi-species_TRANS is a cell-based, multiplexed assay created by modifying the existing Attagene TRANS-FACTORIAL system to include a panel of nuclear receptors from some or all the following species: human (Homo sapiens), mouse (Mus musculus), frog (Xenopus laevis), zebrafish (Danio rerio), chicken (Gallus gallus), and turtle (Chrysemys picta). The ECOTOX-FACTORIAL format uses HepG2, a human liver cell line, with measurements taken at 24 hours after chemical dosing in a 24-well plate. Xsp1 included 3 nM 6-alpha-fluorotestosterone to partially stimulate the androgen receptor.ATG_mPXR_XSP1 is one of 29 assay components measured or calculated from the ATG_XSP1_multi-species_TRANS assay. It is designed to make measurements of mRNA induction, a form of inducible reporter, as detected with fluorescence intensity signals by Reverse transcription polymerase chain reaction (RT-PCR) and Capillary electrophoresis technology.The assay endpoint ATG_mPXR_XSP1 was analyzed in the positive analysis fitting direction relative to DMSO as the negative control and baseline of activity. Using a type of inducible reporter, measures of mRNA for gain-of-signal activity can be used to understand the reporter gene at the transcription factor-level as they relate to the gene PXR. Furthermore, this assay endpoint can be referred to as a primary readout, because this assay has produced multiple assay endpoints where this one serves a reporter gene function. To generalize the intended target to other relatable targets, this assay endpoint is annotated to the nuclear receptor intended target family, where the subfamily is non-steroidal.
as §2, with “The one-tenth of the produced cDNA was amplified by PCR using Taq DNA polymerase (Invitrogen) and two reporter sequence-specific primers. The PCR products were fluorescently labeled by primer extension with 6-arboxyfluorescein (6-FAM) 5'-labeled reporter sequence-specific primer (2 min at 95 C, 20 s at 68 C and 10 min at 72 C) and these products were digested with 5U of HpaI (New England Biolabs) for 2h at 37 C.” left out, “The raw capillary electrophoresis data was processed using Attagraph software (Attagene).” left out

[7] = target: GAL4 Transcription Factor (Internal Marker), GAL4 (gene 855828) (UniProt P04386); test: ATG_GAL4_XSP1: Attagene TRANS-FACTORIAL Multi-Species (XSP1) HepG2 Assay for GAL4 Transcription Factor (Internal Marker) (AID 2283789)
Sequence of GAL4 Transcription Factor (Internal Marker), GAL4 (gene 855828) (P04386 whole entry, looked up, the tested form may be a part): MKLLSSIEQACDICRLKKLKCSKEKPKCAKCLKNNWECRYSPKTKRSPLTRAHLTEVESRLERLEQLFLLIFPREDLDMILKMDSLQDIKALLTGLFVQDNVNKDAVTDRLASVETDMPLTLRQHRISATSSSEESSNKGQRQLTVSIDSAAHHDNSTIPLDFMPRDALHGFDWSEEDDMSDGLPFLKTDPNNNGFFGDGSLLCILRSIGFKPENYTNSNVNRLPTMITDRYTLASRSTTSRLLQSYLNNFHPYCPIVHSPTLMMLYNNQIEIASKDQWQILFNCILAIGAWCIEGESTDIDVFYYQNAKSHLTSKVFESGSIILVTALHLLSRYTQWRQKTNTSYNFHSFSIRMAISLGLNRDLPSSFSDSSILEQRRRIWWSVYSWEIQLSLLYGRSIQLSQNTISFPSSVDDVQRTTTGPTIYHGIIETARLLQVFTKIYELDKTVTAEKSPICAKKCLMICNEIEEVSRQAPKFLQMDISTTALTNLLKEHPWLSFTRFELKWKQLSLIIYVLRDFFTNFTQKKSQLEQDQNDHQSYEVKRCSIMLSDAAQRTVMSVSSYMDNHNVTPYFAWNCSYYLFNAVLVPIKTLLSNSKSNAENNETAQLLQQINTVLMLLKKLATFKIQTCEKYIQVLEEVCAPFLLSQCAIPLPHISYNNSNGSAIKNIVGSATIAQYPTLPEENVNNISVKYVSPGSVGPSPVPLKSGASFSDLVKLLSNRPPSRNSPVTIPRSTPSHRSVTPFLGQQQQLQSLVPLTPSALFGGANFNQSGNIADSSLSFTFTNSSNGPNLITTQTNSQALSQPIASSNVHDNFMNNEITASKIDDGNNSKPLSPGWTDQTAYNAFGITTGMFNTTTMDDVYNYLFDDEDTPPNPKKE
In short: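 This background-control endpoint measures GAL4-driven reporter mRNA via RT-PCR and capillary electrophoresis of labelled fragments. Transiently transfected HepG2 cells were treated 24 h, with 3 nM 6-alpha-fluorotestosterone included, and gain-of-signal was fitted against DMSO.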

[8] = ATG_M_06_XSP1: Attagene TRANS-FACTORIAL Multi-Species (XSP1) HepG2 Assay for M06 Transcription Factor (Internal Marker) (AID 2283790)
In short: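 This background-control readout tracks M06 reporter mRNA, measured by RT-PCR and capillary electrophoresis. HepG2 cells transiently carrying the GAL4-UAS reporter panel were dosed for 24 h with 3 nM 6-alpha-fluorotestosterone added for partial AR stimulation; increases were scored relative to DMSO.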

[9] = ATG_M_61_XSP1: Attagene TRANS-FACTORIAL Multi-Species (XSP1) HepG2 Assay for M61 Transcription Factor (Internal Marker) (AID 2283797)
Description: as §1, with “receptor.ATG_M_61_XSP1” for “receptor.ATG_M_19_XSP1”, “ATG_M_61_XSP1,” for “ATG_M_19_XSP1,”, “Using a type of inducible reporter, measures of mRNA for gain-of-signal activity can be used to understand the background control at the transcription factor-level as they relate to the gene.” left out, “To generalize the intended target to other relatable targets, this assay endpoint is annotated to the background measurement intended target family, where the subfamily is internal marker.” left out

[10] = target: Peroxisome proliferator-activated receptor gamma (Homo sapiens) (UniProt P37231); test: ATG_hPPARg_XSP1: Attagene TRANS-FACTORIAL Multi-Species (XSP1) HepG2 Assay for human Peroxisome Proliferator-activated Receptor gamma (PPARg) (AID 2283800)
Sequence of Peroxisome proliferator-activated receptor gamma (Homo sapiens) (P37231 whole entry, looked up): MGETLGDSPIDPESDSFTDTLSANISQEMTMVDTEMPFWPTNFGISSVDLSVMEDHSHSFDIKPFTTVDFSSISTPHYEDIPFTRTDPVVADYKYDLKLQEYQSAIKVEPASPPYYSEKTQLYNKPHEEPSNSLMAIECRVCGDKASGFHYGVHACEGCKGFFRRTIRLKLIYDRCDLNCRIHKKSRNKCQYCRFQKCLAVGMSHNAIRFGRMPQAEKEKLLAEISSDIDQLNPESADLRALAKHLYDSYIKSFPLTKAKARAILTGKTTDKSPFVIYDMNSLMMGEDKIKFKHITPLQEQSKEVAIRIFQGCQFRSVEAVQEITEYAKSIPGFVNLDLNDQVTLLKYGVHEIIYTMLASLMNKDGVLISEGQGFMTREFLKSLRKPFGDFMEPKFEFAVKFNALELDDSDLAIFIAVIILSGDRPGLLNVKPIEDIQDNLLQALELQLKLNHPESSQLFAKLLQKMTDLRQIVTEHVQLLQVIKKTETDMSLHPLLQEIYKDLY
Description: as §3, with “receptor.ATG_hPPARg_XSP1” for “receptor.ATG_mPXR_XSP1”, “ATG_hPPARg_XSP1” for “ATG_mPXR_XSP1”, “Using a type of inducible reporter, measures of mRNA for gain-of-signal activity can be used to understand the reporter gene at the transcription factor-level as they relate to the gene PXR.” left out, “To generalize the intended target to other relatable targets, this assay endpoint is annotated to the nuclear receptor intended target family, where the subfamily is non-steroidal.” left out

In the case of `C[C@]12C=CC3=C4CCC(=O)C=C4CC[C@H]3[C@@H]1CC[C@@H]2O`, the outcome [1] is reported as “inactive”, the outcome [2] is reported as “inactive” and the outcome [3] is reported as “inactive”.
For `CCCCOC(=O)c1ccccc1C(=O)OCc1ccccc1`, the outcome [1] was “inactive”, the outcome [2] was “inactive” and the outcome [4] was “inactive”. For the same compound, the AC50 [5] was 9.86 µM (active) and the AC50 [6] was 3.81 µM (active).
In the case of `CCCCCOC(=O)c1ccccc1C(=O)OCCCCC`, the outcome [7] is reported as “inactive”, the outcome [8] is reported as “inactive” and the outcome [9] is reported as “inactive”. For the same compound, the outcome [2] was “inactive”, the AC50 [10] was 31.9 µM (active) and the outcome [4] was “inactive”. The AC50 [5] was 37.6 µM (active) and the AC50 [6] was 5.96 µM (active).
With `CCC[CH2][Sn]([Cl])([CH2]CCC)[CH2]CCC` the outcome [1] was “inactive”, the outcome [4] was “inactive” and the outcome [3] was “inactive”.
With `Clc1ccc(C(c2ccc(Cl)cc2)C(Cl)(Cl)Cl)cc1` the outcome [1] was “inactive”, the outcome [2] was “inactive” and the AC50 [4] was 100 µM (active). The AC50 [5] was 67.5 µM (active), the AC50 [6] was 2.67 µM (active) and the outcome [3] was “inactive”.
For `Clc1ccc(C(c2ccc(Cl)cc2)C(Cl)Cl)cc1`, the outcome [7] was “inactive”, the outcome [1] was “inactive” and the outcome [2] was “inactive”. For the same compound, the outcome [4] was “inactive”, the AC50 [5] was 50.3 µM (active) and the AC50 [6] was 24.6 µM (active).
